Reference: PubChem BioAssay AID1986 (Sanford-Burnham Center for Chemical Genomics, 2009)
Among all 290,000 compounds or so, about 890 (0.31%) were called active. The sample holds actives, similar compounds and a random draw of the others, so the mix is not that of the screen. A number with no mark means an inactive call. No stated cut-off is given here; in the data, active means inhibition mostly above about 52% (no sharp cut-off); inactive means mostly below about 76%.

Assay: inhibitors of HIV fusion peptide binding, primary screen, biochemical, uHTS, fluorescence dequenching (AID 1986)
Conditions: cell-free peptide binding, 30 min, at 20 µM, stronger effect = higher value
Compound `O=C1NN(c2ccccc2)C(=O)/C1=C/c1ccc(Sc2ccc(Cl)cc2)o1` has an inhibition of 17.5%. With `O=C1/C(=C\c2ccco2)SC(=S)N1c1ccccc1` the inhibition was 41.6%. Work on `Cc1nnc(NC(=O)C23CC4CC(CC(C4)C2)C3)s1` yielded an inhibition of 2.2%. With `Oc1oc(-c2ccccc2Br)nc1C=Nc1ccc(Br)cn1` the inhibition was -0.2%. In the case of `Cc1cc(/C=N/NC(N)=S)c(O)c(/C=N/NC(N)=S)c1`, the inhibition is reported as 88.3% (active). In the case of `O=C(NC(c1ccccc1)c1cc(Cl)c2cccnc2c1O)c1cccnc1` (stereo not given), the inhibition is reported as 0.8%. For `CCCNC(=O)NC(=O)CSc1nnc(C)n1N`, the inhibition was 1.6%. Compound `COc1ccc(/C=C2/SC(c3ccc(C)cc3)=NC2=O)cc1OC` has an inhibition of 0.3%. `c1ccc(Oc2ccc(-n3cnnn3)cc2)cc1` gave an inhibition of -0.6%. In the case of `COc1ccc(NS(=O)(=O)c2cccc(C(=O)Nc3ccccc3C(=O)O)c2)cc1`, the inhibition is reported as 19.7%. For `Cc1cccc(NC(=O)CN2C(=O)CCS(=O)(=O)c3ccccc32)c1C`, the inhibition was 0%. For `N#CC1(C#N)C(c2ccccc2)OC23CCCCCC2C1(C#N)C(=N)O3` (stereo not given), the inhibition was 10%. Work on `O=C(NCCCCc1ccccc1)c1cccc([N+](=O)[O-])c1` yielded an inhibition of 0.7%. In the case of `CC(=O)C1=C(c2ccccc2)NC(=O)NC1c1cccs1` (stereo not given), the inhibition is reported as 0.1%. With `Cc1[nH]n(-c2ncc(-c3ccccc3)s2)c(=O)c1C(c1ccc(Cl)cc1)C(C#N)C#N` (stereo not given) the inhibition was 70.8% (active). `CC1=CN2C(=N)/C(=C/c3ccco3)C(=O)N=C2S1` showed an inhibition of 7.9%. `CCOc1ccc2c(c1)c1nnc(SCC(=O)NC3CC3)nc1n2C` showed an inhibition of -0.7%. With `CCOC(=O)c1cc(-c2ccc(/C=C3/C(=O)NC(=O)C(C#N)=C3C)o2)ccc1Cl` the inhibition was 65.1% (active). With `O=C(Nc1nc(-c2ccccc2)cs1)c1ccccc1NS(=O)(=O)c1ccc(F)cc1` the inhibition was 71.5% (active). For `CCOc1cc(/C=C2/C(=O)ON=C2C)ccc1O`, the inhibition was 33.7%. Work on `Cc1ccc2c(c1)NC(=O)c1cc([N+](=O)[O-])ccc1O2` yielded an inhibition of 2.5%. With `CN(C)c1ccc(/C=C2\SC(=O)N(CC(O)Cn3c4ccccc4c4ccccc43)C2=O)cc1` (stereo not given) the inhibition was 120% (active). For `O=C1NC(=Nc2ccc(O)cc2)S/C1=C/c1ccco1`, the inhibition was 17.3%. For `COc1ccc(NC(=O)CSc2nnc(C)c3ccccc23)cc1`, the inhibition was 0.4%. `COCCCN(C(=O)c1ccco1)c1nc(-c2ccc(OC)cc2)cs1` showed an inhibition of 2.9%. For `O=C(NNC(=O)c1ccc([N+](=O)[O-])cc1)c1ccc(Br)cc1`, the inhibition was 2%. For `CCOc1ccc(-n2c(C)cc(/C=C3/C(=N)N4C(=NC3=O)SN=C4S(C)(=O)=O)c2C)cc1`, the inhibition was 66.6% (active). Compound `Cc1cccc(NC(=O)NC2CCCc3ccccc32)c1` (stereo not given) has an inhibition of -2.1%. With `CCC(C)[C@H](NC(=O)[C@@H]1Cc2c([nH]c3ccccc23)C2c3ccccc3C(=O)N21)C(=O)N1CCC[C@@H]1C(=O)O` (stereo not given in full) the inhibition was 6.9%. In the case of `COc1ccc(-c2csc(NC(=O)c3ccccc3NS(=O)(=O)c3ccc(F)c(F)c3)n2)cc1`, the inhibition is reported as 65% (active).
